According to the antibiotic and cytotoxicity screens of Wong et al. (2023):
The whole screen tested about 39,000 compounds, of which about 3,300 (8.5%) were called active. Shown is part of a subset that was picked to be rich in actives.

Each compound was assayed on HepG2 (assay: cytotoxicity call (relative viability < 0.9)). Settings: 10 µM.
With C[C@H](CO)N1C[C@H](C)[C@H](CN(C)S(=O)(=O)c2cccs2)Oc2ccc(NC(=O)Cn3cnnn3)cc2C1=O the cytotoxicity call was “inactive”. In the case of COC(=O)[C@H](Cc1ccc(-n2cc(-c3ccc(C(=O)NO)cc3)nn2)cc1)N1CC2=C[C@H]([C@@H](O)Cc3ccccc3)n3c(=O)n(C)c(=O)n3[C@@H]2[C@@H](C2CC2)O1, the cytotoxicity call is reported as “inactive”. COc1ccc(NC(=O)Nc2ccc3c(c2)C(=O)N([C@H](C)CO)C[C@H](C)[C@H](CN(C)S(=O)(=O)c2c(C)noc2C)OCCCC[C@H](C)O3)cc1 was tested, and the cytotoxicity call was “inactive”. C[C@@H]1CN([C@H](C)CO)C(=O)c2cc(NS(=O)(=O)c3cn(C)cn3)ccc2O[C@H]1CN(C)C(=O)NC1CCCCC1 was tested, and the cytotoxicity call was “inactive”. For C[C@H]1CN([C@@H](C)CO)C(=O)Cc2cc(NC(=O)Nc3cccc4ccccc34)ccc2O[C@H]1CN(C)Cc1ccc(Oc2ccccc2)cc1, the cytotoxicity call was “active”. With C[C@H]1CCCCO[C@H](CN(C)Cc2ccc(Cl)c(Cl)c2)[C@@H](C)CN([C@@H](C)CO)C(=O)c2cc(NC(=O)c3ccccc3)ccc2O1 the cytotoxicity call was “inactive”. For Cc1noc(C)c1S(=O)(=O)N(C)C[C@H]1Oc2ccc(NC(=O)CCCN(C)C)cc2C(=O)N([C@H](C)CO)C[C@@H]1C, the cytotoxicity call was “inactive”. In the case of C[C@@H]1CN([C@@H](C)CO)C(=O)c2cccc(NC(=O)CCCCCC(=O)Nc3ccccc3N)c2O[C@@H]1CN(C)CC1CCCCC1, the cytotoxicity call is reported as “active”. In the case of C[C@H]1CN([C@@H](C)CO)C(=O)Cc2cc(NS(=O)(=O)c3ccc(F)cc3)ccc2O[C@@H]1CN(C)Cc1ccc(Cl)c(Cl)c1, the cytotoxicity call is reported as “active”. CC(=O)N[C@@H]1[C@@H](Oc2ccc(C(C)=O)cc2)O[C@H](CO)[C@H](O)[C@@H]1O was tested, and the cytotoxicity call was “inactive”. With COCC(=O)N(C)C[C@H]1Oc2cc(-c3ccc(C#N)cc3)ccc2S(=O)(=O)N([C@H](C)CO)C[C@H]1C the cytotoxicity call was “inactive”. COc1ccc(cc1)S(=O)(=O)N1C[C@]2(C1)CN([C@@H](CO)c1c2c2ccc(cc2n1C)OC)C(=O)CN(C)C was tested, and the cytotoxicity call was “inactive”. COc1ccc([Si](C)(C)[C@@H]2[C@@H](CC(=O)N3CCC[C@H]3CO)O[C@]3(C(=O)N(Cc4cccc(N5C(=O)c6cccc7cccc5c67)c4)c4ccccc43)[C@H]2C)cc1 was tested, and the cytotoxicity call was “inactive”. C[C@H]1CN([C@@H](C)CO)C(=O)c2cc(NC(=O)Cn3cnnn3)ccc2O[C@@H]1CN(C)S(=O)(=O)c1ccc(F)cc1 was tested, and the cytotoxicity call was “inactive”. For C[C@H](CO)N1C[C@H](C)[C@H](CN(C)C(=O)Nc2ccc(C(F)(F)F)cc2)Oc2ccc(NC(=O)Cc3cn(C)c4ccccc34)cc2C1=O, the cytotoxicity call was “inactive”. With O[C@@H]1[C@@H](O)[C@H](OC/C=C/c2ccccc2)O[C@H](CO[C@@H]2OC[C@@H](O)[C@@H](O)[C@@H]2O)[C@H]1O the cytotoxicity call was “inactive”. In the case of C[C@@H]1CCCCO[C@@H](CN(C)CC2CCCCC2)[C@@H](C)CN([C@@H](C)CO)C(=O)c2cc(NC(=O)Nc3ccc4c(c3)OCO4)ccc2O1, the cytotoxicity call is reported as “active”. CCc1ccc(-c2cc3c(=O)n(CC(=O)NCCN4CCOCC4)nc(C)n3n2)cc1 was tested, and the cytotoxicity call was “inactive”. In the case of Cc1nc2ccccc2n1Cc1ccc(Cl)cc1, the cytotoxicity call is reported as “active”. With CC(=O)OC1CCC2(C)C(CCC3(C)C2CC=C2C4CC(C)(C)CCC4(C(=O)O)CCC23C)C1(C)C (stereo unspecified) the cytotoxicity call was “inactive”. With Cc1c(C)c2c(c(C)c1OC(=O)CCC(=O)O)CC[C@@](C)(CCC[C@H](C)CCC[C@H](C)CCCC(C)C)O2 the cytotoxicity call was “inactive”. In the case of Nc1nc(N)c2c(n1)CCCC2, the cytotoxicity call is reported as “inactive”. In the case of C[C@@H]1CN([C@@H](C)CO)C(=O)c2cccc(NC(=O)c3ccncc3)c2O[C@@H]1CN(C)Cc1ccncc1, the cytotoxicity call is reported as “inactive”. For C[C@H]1CN([C@@H](C)CO)C(=O)Cc2cc(NC(=O)Nc3cccc4ccccc34)ccc2O[C@@H]1CN(C)S(=O)(=O)c1ccc(Cl)cc1, the cytotoxicity call was “inactive”. In the case of CC(C)NC(=O)N[C@@H]1C=C[C@@H](CC(=O)NCCN2CCCC2)O[C@H]1CO, the cytotoxicity call is reported as “inactive”. With CS(=O)(=O)N1CCS(=O)(=O)[C@H]2CCN(CC3CC3)CC[C@@H]21 the cytotoxicity call was “inactive”. In the case of COc1ccc(S(=O)(=O)N(C)C[C@H]2Oc3c(cccc3N(C)C)C(=O)N([C@@H](C)CO)C[C@H]2C)cc1, the cytotoxicity call is reported as “inactive”. With Cc1ccc2nc(CN)cn2c1 the cytotoxicity call was “inactive”. For CCS(=O)(=O)N1C[C@]2(CCN(CC2)C(=O)c2cccnc2)c2c(n(c3cc(ccc23)OC)C)[C@H]1CO, the cytotoxicity call was “inactive”. In the case of C[C@@H]1CN([C@@H](C)CO)C(=O)c2cc(NC(=O)Nc3ccc(F)cc3)ccc2O[C@@H](C)CCCCO[C@H]1CN(C)Cc1ccc2c(c1)OCO2, the cytotoxicity call is reported as “active”. C[C@@H]1CN([C@@H](C)CO)C(=O)CCCn2nncc2CO[C@@H]1CN(C)C(=O)Nc1ccc2c(c1)OCO2 was tested, and the cytotoxicity call was “inactive”. For COc1cc(/C=C/C(=O)N(C)CCN(C)C(=O)/C=C/c2cc(OC)c(OC)c(OC)c2)cc(OC)c1OC, the cytotoxicity call was “inactive”. CCCNC(=O)Nc1ccc2c(c1)OC[C@H](C)N(C(=O)C1CCOCC1)C[C@H](C)[C@H](OC)CN(C)C2=O was tested, and the cytotoxicity call was “inactive”. For C[C@H](CO)N1C[C@H](C)[C@@H](CN(C)S(=O)(=O)c2cccc(F)c2)Oc2ncc(C#CC3CCCC3)cc2C1=O, the cytotoxicity call was “inactive”. In the case of C[C@@H]1CCCCO[C@@H](CN(C)Cc2ccc(C(F)(F)F)cc2)[C@H](C)CN([C@H](C)CO)C(=O)c2cc(NC(=O)NC3CCCCC3)ccc2O1, the cytotoxicity call is reported as “active”. C[C@@H]1CN([C@@H](C)CO)C(=O)c2c(c3ccccc3n2C)-c2ccccc2CO[C@@H]1CN(C)C(=O)Nc1ccc(F)cc1 was tested, and the cytotoxicity call was “inactive”.
